This is a sample that favours compounds with a hit; in the whole collection about 4% have one here.
AF4-AF9 inh: inhibitors of AF4 peptide binding to AF9, primary screen, biochemical, AlphaScreen, biotin-AF4 peptide, FLAG-AF9, single point | Protein AF-9 (Homo sapiens), P42568 | inhibition, % at 10 µM | 350,000 tested, 0.47% active;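 active means every replicate reaching a set inhibition limit, whatever the replicate mean, cut at about 25% in these data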;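 further: 0% = plate neutral control median and 100% = total signal loss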
FGF22 binding: binders of human FGF22 protein, primary screen, FGF22 synaptogenesis inhibitor project, biophysical, thermal shift, single point. activity (Tm shift, normalised), % at 9.99 µM. recombinant FGF22 thermal shift, SYPRO orange fluorescence; percent of sucrose octasulfate shift, DMSO zero. 340,000 tested, 1.5% active. Fibroblast growth factor 22 (Homo sapiens), Q9HCT0. AID 651658, 2012;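 active means mean Tm shift, scaled 0 neutral to 100 positive control, at about 1.3% or above, every replicate too, limit read from the data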
DENV2 CPE rescue: inhibitors of DENV2 cytopathic effect, primary screen, cell-based, plate reader, single concentration | DENV2-infected cells, cytopathic effect rescue | CPE inhibition, % at 9.99 µM | 350,000 tested, 1.7% active; in the data active means CPE inhibition above about 20%, passing the limit was not always enough; tested in BHK-21 cells;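 further: 0% = median of neutral control wells and 100% = median of positive control wells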
ERAP1 inh: human ERAP1 aminopeptidase inhibitors, primary screen, biochemical, single point, plate reader; 340,000 tested, 0.15% active; Endoplasmic reticulum aminopeptidase 1 (Homo sapiens), Q9NZ08; AID 652197, 2013; inhibition, % at 10.7 µM; recombinant ERAP1, Leu-AMC fluorescence, 60 min;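 active means mean replicate inhibition of at least 30%, or all replicates individually reaching that 30% level; inactive means mean below 30% and not every replicate reaching it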;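 further: 0% = neutral control wells and 100% = L-leucinethiol positive control wells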
RAD52 anneal inh: RAD52 DNA annealing inhibitors, primary screen, biochemical, FRET, single point, set 2; 360,000 tested, 0.46% active; DNA repair protein RAD52 homolog (Homo sapiens), P43351; AID 651710, 2012; inhibition, % at 18.7 µM; recombinant RAD52 DNA annealing, FRET fluorescence;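 active means every replicate showing at least 50% inhibition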
Numbers without * were called inactive; i = inactive; ? = inconclusive; . = no result given; ! = not active in a repeat.

SMILES	AF4-AF9 inh	FGF22 binding	DENV2 CPE rescue	ERAP1 inh	RAD52 anneal inh
CCNC(=O)C[C@@H]1CC[C@H]2[C@@H](COc3ccc(NC(=O)Nc4ccccc4F)cc3C(=O)N2C)O1	-0.4	-0.1	4.2	0.0	-9.5
C[C@@H]1CN([C@@H](C)CO)C(=O)c2cc(NC(=O)Cc3cn(C)c4ccccc34)ccc2O[C@H]1CN(C)C(=O)NC1CCCCC1	1.2	0.4	23.5*	2.8	-13.7
C=CCn1c(=O)/c(=C\c2ccccn2)s/c1=C(/C#N)C(=O)NCC1CCCO1 (stereo not drawn)	0.1	43.1*	8.9	-4.4	-325.7
CCc1nnc(NC(=O)CSc2nnc(-c3ccc(NS(=O)(=O)c4ccccc4)cc3)o2)s1	7.9	-0.5	25.8*	-4.9	-20.4
CN(C)C(=O)[C@H]1[C@H](CO)[C@H]2Cn3c(ccc(C4=CCCCC4)c3=O)[C@@H]1N2C	1.5	0.0	7.0	0.2	63.4*
N/C(=N\OC(=O)C1CCCCC1)c1ccncc1	-5.5	43.2*	-2.5	9.2	5.9
CCCNC(=O)[C@@]1(Sc2ccc(C)cc2)CC(=O)N(C2CCCCC2)[C@@H]1c1ccc(CO)cc1I	0.9	-0.2	5.9	0.4	12.4
CO[C@H]1CN(C)C(=O)c2cc(NC(=O)c3cccc(F)c3)ccc2OC[C@H](C)N(C)C[C@H]1C	-0.7	-0.4	-0.9	0.0	9.1
NS(=O)(=O)c1ccc(NC(=O)CCCCC(=O)Nc2ccc(S(N)(=O)=O)cc2)cc1	-20.1	0.0	2.7	1.5	-29.0
CC=Cc1ccc2n(c1=O)C[C@@H]1[C@@H](CO)[C@H](C(=O)NC3Cc4ccccc4C3)[C@H]2N1C(C)=O (mixture of isomers)	-4.1	0.1	31.0*	0.9	14.2
CC(=O)n1cc([C@@H]2C=C(C(=O)NCc3ccccc3)O[C@H](OCc3ccc(CO)cc3)C2)c2ccccc21	-4.4	0.1	44.6*!	-4.3	-116.0
Cc1c(C(=O)NCc2cccnc2)oc2ccc(S(=O)(=O)N3CC(C)CC(C)C3)cc12 (stereo not drawn)	-17.1	0.1	21.2*	.	-8.9
CCN1C(=O)c2cccc3c(S(=O)(=O)NCc4ccccc4)ccc1c23	?	-0.1	-1.2	20.0	-4.1
COCC(=O)N1C[C@@H](C)[C@H](OC)CN(C)C(=O)c2cc(NC(=O)NC(C)C)ccc2OC[C@H]1C	-4.5	0.2	-5.1	-2.9	16.2
CC(=O)N1[C@@H]2Cn3c(ccc(-c4ccccc4)c3=O)[C@H]1[C@@H](C(=O)NC1Cc3ccccc3C1)[C@@H]2CO	.	.	.	.	-2.6
O=C(CN(Cc1ccccc1)C(=O)CCC(=O)Nc1nccs1)NCc1ccccc1	43.2*	-0.4	0.9	-2.2	-12.3
CC1CCC(N2CCNCC2)CC1 (stereo not drawn)	-0.4	43.7*	-1.4	1.0	-7.2
C[C@@H]1CN([C@@H](C)CO)C(=O)c2cc(NC(=O)Nc3ccc(C(F)(F)F)cc3)ccc2O[C@@H]1CN(C)C	5.4	-0.1	22.5*	6.2	29.6
CO[C@H]1CN(C)C(=O)c2ccc(NC(=O)c3ccccc3)cc2OC[C@H](C)NC[C@H]1C	-2.6	0.0	-4.3	-2.8	10.7
C[C@@H]1CCCCO[C@@H](CN(C)CC2CCCCC2)[C@@H](C)CN([C@@H](C)CO)C(=O)c2cc(NC(=O)CCC(F)(F)F)ccc2O1	.	0.0	29.9*	.	.
FC(F)c1nnc2c(Cl)cc(C(F)(F)F)cn12	-1.3	44.2*	.	-2.1	0.3
Cc1ccccc1P(=O)(c1ccccc1)c1ccccc1C	1.0	44.0*	-2.7	4.5	3.6
CCC(=O)N(C)C[C@H]1Oc2ncc(C#CC(C)(C)O)cc2C(=O)N([C@H](C)CO)C[C@@H]1C	-1.7	0.1	14.4	1.5	-9.0
C[C@@H]1CN([C@@H](C)CO)C(=O)c2cc(NS(=O)(=O)c3ccc(Cl)cc3)ccc2O[C@@H](C)CCCCO[C@H]1CN(C)S(=O)(=O)c1cccs1	-2.0	-0.8	35.8*	-1.0	-20.8
CCCNC(=O)N1CC2(CCN(CC3CCCC3)CC2)c2c([nH]c3cc(OC)ccc23)[C@@H]1CO	1.7	-0.1	29.8*	0.6	8.1
SMILES	AF4-AF9 inh	FGF22 binding	DENV2 CPE rescue	ERAP1 inh	RAD52 anneal inh
C[C@@H]1CCCCO[C@H](CN(C)S(=O)(=O)c2cn(C)cn2)[C@@H](C)CN([C@H](C)CO)C(=O)c2cc(NS(=O)(=O)c3ccccc3)ccc2O1	0.1	-0.1	-5.2	-0.3	1.4
O=C(N[C@@H]1CC[C@@H](CC(=O)N2CCc3ccccc3C2)O[C@H]1CO)C1CCOCC1	-15.1	-0.1	0.3	-0.6	-4.3
O=C(C[C@@H]1CC[C@H]2[C@@H](COC[C@H](O)CN2S(=O)(=O)c2ccc(F)cc2)O1)NCC1CCCCC1	36.1*	-0.1	6.5	-2.1	89.1*
CO[C@@H]1CN(C)C(=O)c2cc(NS(C)(=O)=O)ccc2OC[C@H](C)N(C(=O)CN(C)C)C[C@@H]1C	-2.7	0.0	76.0*	-2.8	-0.9
COc1ccc(-c2ccc([C@H]3[C@@H](CO)N4CCCCN(S(=O)(=O)c5cccs5)C[C@H]34)cc2)cc1	-2.2	0.4	26.5*	2.7	-25.1
O=C(O)c1ccccc1-c1c2cc(I)c(=O)c(I)c-2oc2c(I)c(O)c(I)cc12	-2.2	-0.3	?	106.1*	i
Cc1ccc(S(=O)(=O)NC(=O)Nc2ccccc2)cc1	-2.5	0.0	-0.9	-4.3	4.0
CCNC(=O)[C@H]1[C@H](CO)[C@H]2Cn3c(ccc(C4=CCCC4)c3=O)[C@@H]1N2C(=O)CC	-1.7	0.0	0.3	0.4	-4.4
COc1ccc(C(c2sc3ncnn3c2O)N2CCN(c3ccccc3F)CC2)cc1OC (stereo not drawn)	-11.1	-0.1	-2.3	1.2	-32.6
CC=Cc1ccc2n(c1=O)C[C@H]1[C@H](CO)[C@@H](C(=O)NCCC)N(CC3CCOCC3)[C@@H]21 (mixture of isomers)	-3.3	-0.1	5.2	-0.5	-1.6
O=C(NCC[C@H]1CC[C@H](NC(=O)c2cccnc2)[C@@H](CO)O1)Nc1ccc(C(F)(F)F)cc1	12.9	0.3	-9.1	-1.1	19.6
C[C@H](O)C#Cc1ccc2c(c1)O[C@H](CN(C)C(=O)CC1CC1)[C@H](C)CN([C@H](C)CO)S2(=O)=O	-0.7	0.0	0.7	3.0	-7.8
COc1ccc(Cl)cc1NC(=S)NNC(=O)c1cccnc1	-1.8	42.9*	-6.0	6.3	-21.1
C[C@H]1CN([C@@H](C)CO)C(=O)Cc2cc(NS(=O)(=O)c3ccc(F)cc3)ccc2O[C@@H]1CN(C)CC1CCCCC1	-5.3	-0.2	15.4	4.3	11.4
COc1ccc(-c2ccc(C(=O)NCc3ccc(N4CCN(C)CC4)cc3)c3occc23)c(C)c1	36.9*	-0.3	-2.1	4.7	34.5
Cc1noc(C)c1NC(=O)N(C)C[C@@H]1Oc2cc(C#CCC(C)C)ccc2S(=O)(=O)N([C@@H](C)CO)C[C@@H]1C	27.8*	-0.5	-1.4	5.7	8.9
C[C@@H]1CN([C@H](C)CO)C(=O)c2cc(NS(=O)(=O)c3ccccc3)ccc2O[C@@H](C)CCCCO[C@H]1CN(C)Cc1ccc(Cl)c(Cl)c1	7.3	0.7	23.1*	-2.3	-9.1
COc1cc(-c2noc(C)c2/C=C/c2ccc(C(=O)O)cc2)cc(OC)c1OC	-2.7	0.0	.	41.9*	-6.1
COc1cccc(-c2ccc([C@@H]3[C@H]4CN(CC5CCOCC5)CCCCN4[C@H]3CO)cc2)c1	4.6	-0.4	3.7	-2.5	41.8
